Hits are enriched below; roughly 7.3% of the tested compounds scored in any of these assays.
FLuc modulator: firefly luciferase modulation, counter-screen for miR-21 project; P08659; purified FLuc, Km substrates, luminescence inhibition; Potency, µM (series often up to 57.5 µM), for inactives: at the top dose activity change, negative = inhibition, actives largely listed as inhibitors; 6.9% of 360,000 active; AID 588342;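 note: plate controls were vehicle for no effect and reference inhibitor for full effect; nearly all actives have a fitted effect of over 55% in size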
Target sequence (P08659 whole entry, looked up): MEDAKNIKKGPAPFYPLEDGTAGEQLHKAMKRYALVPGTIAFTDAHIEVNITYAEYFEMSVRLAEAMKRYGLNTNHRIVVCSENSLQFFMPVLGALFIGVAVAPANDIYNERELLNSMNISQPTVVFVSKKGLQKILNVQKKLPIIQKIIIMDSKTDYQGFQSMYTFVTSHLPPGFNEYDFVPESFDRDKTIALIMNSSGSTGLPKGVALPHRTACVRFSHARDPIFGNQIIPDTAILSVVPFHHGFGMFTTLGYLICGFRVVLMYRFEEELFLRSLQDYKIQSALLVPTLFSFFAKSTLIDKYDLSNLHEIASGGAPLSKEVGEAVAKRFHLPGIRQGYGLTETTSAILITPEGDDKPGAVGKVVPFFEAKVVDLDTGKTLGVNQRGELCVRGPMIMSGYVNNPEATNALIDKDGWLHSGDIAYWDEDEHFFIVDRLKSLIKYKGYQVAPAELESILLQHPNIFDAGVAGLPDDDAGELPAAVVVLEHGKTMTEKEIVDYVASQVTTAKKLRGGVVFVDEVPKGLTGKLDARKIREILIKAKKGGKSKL
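Purified P. pyralis luciferase (10nM final) with 10uM D-luciferin and 10uM ATP (Km levels) in 50mM Tris acetate pH 7.5, 10mM Mg acetate, 0.01% Tween-20, 0.05% BSA; qHTS 6-point titration, ~60 µM downward; luminescence read.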
Rab9 promoter act: activates the Rab9 promoter; Huh7 Rab9 promoter-luciferase reporter, luminescence, 24 h; Potency, µM (highest dose often 9.22 µM), for the others: at the top dose activation, negative = inhibition, hits mostly activators; 2.8% of 320,000 active; note: % of control where 0% means no effect; nearly all actives have a fitted effect of over 60% in size
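Huh7 cells stably carrying a Rab9 promoter-luciferase reporter, 1500 cells per well in OP-MEM I with 10% FBS, treated with compound 24 hours at 37C. Luciferase activity read by luminescence after 10 minutes with Amplite reagent.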
SMN2 splice enh: SMN2 splice variant enhancement | HEK293 SMN2-luciferase splicing reporter, luminescence, 30-36 h | Potency, µM (titrated, usually from 46.1 µM), for the others: at the top dose activity change, positive = activation, actives largely listed as activators | 2.8% of 210,000 active | AID 1458; note: % of control where 0% means no effect; nearly all actives have a fitted effect of over 55% in size
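qHTS luciferase splicing reporter: luminescence rises when SMN2 exon 7 is included in transfected HEK293 cells. Compound exposure lasted 30-36 h at 37C, with 4.5 mM final sodium butyrate as control, followed by a ONE-Glo read.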
Luc counter: counter-screen: inhibitors of Kinase-Glo firefly luciferase; Q27757; Kinase-Glo luciferase, ATP luminescence, 8 min; Potency, µM (titrated, usually from 38.3 µM), inactives show at the top dose activity change, negative = inhibition, actives largely listed as inhibitors; 0.28% of 200,000 active; AID 1379; note: % is set by controls: 0 for no effect and ±100 for the full control effect; nearly all actives have a fitted effect of over 60% in size
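Recombinant Kinase-Glo luciferase, 10 uM ATP (linear range), luciferin; imidazole pH 7.2 / KCl / MgCl2 / Tween / BSA buffer; 8 min RT; luminescence.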
NPC1 prom act: NPC1 promoter activation; Huh7 NPC1 promoter luciferase reporter, 24 h; Potency, µM (titrated, usually from 9.22 µM), without a hit: at the top dose activation, hits mostly activators; 2.4% of 320,000 active; AID 485313; note: % of control where 0% means no effect; nearly all actives have a fitted effect of over 60% in size
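Stably transfected Huh7 (NPC1 promoter→luciferase), 1500 cells/well in Opti-MEM + 10% FBS, 2 h settle, then compound 24 h at 37 °C. Luminescence after 10 min with Amplite reagent.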
Numbers without * were called inactive; [ ] = dose if it differs, or a comment. Calls come from the whole dose curve; as a rule, active = well fitted curve in the direction sought with a large enough effect; inconclusive = small, poorly fitted or top-dose-only effect, or another doubt; inactive = no such curve, though single readings can be large; an effect the other way counts as inactive or inconclusive. Potency is the fitted concentration of half-maximal effect.

For COc1ccc(C2C(=O)c3ccccc3C2=O)cc1OC the results were FLuc modulator 8.49µM*, Rab9 promoter act inconclusive, Luc counter inconclusive and NPC1 prom act 27.5%.
For COc1cccc(N2C(=O)C(CC(=O)Nc3ccccc3)N(CCc3sccc3C)C2=O)c1 (configuration not stated) the results were FLuc modulator -1.5% and SMN2 splice enh 13.5%.
`COc1ccc(OCC(=O)Nc2ccc(C(=O)OCc3cc(=O)n4nc(C)sc4n3)cc2)cc1` gave FLuc modulator -0.8%.
For CCOC(=O)CNc1c(-c2ccccc2)nc2ccc(Cl)cn12 the results were FLuc modulator 9.53µM*, Rab9 promoter act 22.7%, SMN2 splice enh -0.4%, Luc counter -26.7% and NPC1 prom act 27.6%.
`CCc1ccc(C(=O)/C=C/c2ccc([N+](=O)[O-])o2)cc1` gave FLuc modulator 10.7µM*, Rab9 promoter act -29.3%, SMN2 splice enh -92.2%, Luc counter -8.7% and NPC1 prom act -10.9%.
For COc1cccc(C(=O)Nc2cccc3ccccc23)c1OC the results were FLuc modulator inconclusive, Rab9 promoter act 26.1% and NPC1 prom act 18.7%.
`Cc1ccc(CNC(=O)Nc2ccccc2)c(C)c1` gave FLuc modulator 2.69µM*, Rab9 promoter act 3.16µM* and NPC1 prom act 2.51µM*.
Screening CC(=O)Nc1cccc(C(=O)N/N=C/c2ccc(F)cc2)c1 returned FLuc modulator 6.01µM*, Rab9 promoter act 1.41µM*, SMN2 splice enh 26.8%[1.84 µM], Luc counter -7.4% and NPC1 prom act 2.82µM*.
Screening O=C(C1COc2ccccc2O1)N1CCc2ccccc21 (configuration not stated) returned FLuc modulator 21.3µM*, Rab9 promoter act 3.55µM*, SMN2 splice enh 10.9%, Luc counter -2.7% and NPC1 prom act 3.55µM*.
Screening Cc1cc(C)n2c(Nc3ccc(C(C)C)cc3)c(-c3ccsc3)nc2n1 returned FLuc modulator 10.7µM* and SMN2 splice enh 0.9%.
Screening Cc1ccc(Cl)cc1N1CCN(C(=O)CN2C(=O)COc3ccc(S(=O)(=O)N4CCC(C)CC4)cc32)CC1 returned FLuc modulator -12.5% and SMN2 splice enh -2.5%.
For O=C(O)c1ccc(N/N=C/c2cccc3cccnc23)cc1 the results were FLuc modulator 0.757µM*, Rab9 promoter act 0.282µM* and NPC1 prom act 0.316µM*.
COCCn1c(C)cc(/C=C2\NC(=S)N(C)C2=O)c1C was read as FLuc modulator inconclusive, Rab9 promoter act 0.2%, SMN2 splice enh 11.2µM*, Luc counter 4.4% and NPC1 prom act 13.6%.
`COc1ccc(NC(=O)C2=C(C)Nc3ncnn3C2c2ccc(O)cc2)cc1` (configuration not stated) gave FLuc modulator 3.8%.
`Cc1ccc2c(c1)C=CC(C#N)N2C(=O)c1ccccc1` (configuration not stated) gave FLuc modulator -6.6%, Rab9 promoter act -17.8%, SMN2 splice enh 6.31µM*, Luc counter -2.1% and NPC1 prom act -17.1%.
`Cc1ccc(SCC(=O)NC2CCS(=O)(=O)C2)cc1C` (configuration not stated) gave FLuc modulator -1.4%, Rab9 promoter act 0.7% and NPC1 prom act -2.3%.
`CCN1CCN(C(=O)c2ccc3c(c2)N(Cc2ccccc2F)C(=O)c2ccccc2S3=O)CC1` (configuration not stated) gave FLuc modulator -1.5% and SMN2 splice enh 7.1%.
For CCOC(=O)c1cc(-c2ccc(OC)cc2)n(CCC(=O)NCCc2ccccc2)c1C the results were FLuc modulator -4.8%.
`CCCCNC(=O)COC(=O)c1ccc(C)c(NC(=O)c2ccco2)c1` gave FLuc modulator -2.9%, Rab9 promoter act -3.7%, SMN2 splice enh 6.2%, Luc counter 5.1% and NPC1 prom act -3.0%.
`CCOc1ccc2nc(SC3CC(=O)N(c4ccc(OC)cc4)C3=O)sc2c1` (configuration not stated) gave FLuc modulator inconclusive, Rab9 promoter act inconclusive, SMN2 splice enh 20.6%, Luc counter -1.8% and NPC1 prom act 18.8%.
`COCCSc1nnc(NC(=O)C(C)(C)C)s1` gave FLuc modulator 15.1µM*, Rab9 promoter act inconclusive, Luc counter -1.5% and NPC1 prom act inconclusive.
Screening Cc1ccc(C(=O)OCC(=O)Nc2ccc3c(c2)OCO3)cc1S(=O)(=O)N1CCOCC1 returned FLuc modulator -13.2%, Rab9 promoter act -5.8%, SMN2 splice enh -2.6%, Luc counter 3.9% and NPC1 prom act -2.6%.
For CCC(C)NC(=O)CSc1nc2c(sc3ccccc32)c(=O)n1Cc1ccccc1Cl (configuration not stated) the results were FLuc modulator -0.4%.
`COc1ccc(NC(=O)c2cc(S(=O)(=O)N3CCCCC3)cn2C)cc1Cl` gave FLuc modulator -0.1%.
`CC(C)CNC(=O)c1cc(-c2ccc(Cl)c(Cl)c2)on1` gave FLuc modulator -10.8%, Rab9 promoter act 4.47µM*, SMN2 splice enh 18.6%, Luc counter -5.2% and NPC1 prom act inconclusive.
Screening CC1(C)CCc2cc(-c3ccnc(=S)[nH]3)ccc2O1 returned FLuc modulator 10.7µM*, Rab9 promoter act 0.631µM* and NPC1 prom act 0.447µM*.
For CC(C)(C)N=C1NN=C(c2ccc(Cl)cc2)CS1 the results were FLuc modulator 2.69µM*, Rab9 promoter act 0.631µM* and NPC1 prom act 0.794µM*.
`COC(=O)c1ccc(Cl)cc1NC(=O)N(C)CCc1c(C)nn(C)c1C` gave FLuc modulator -8.6%.
Screening O=S(=O)(Nc1ccc(-c2ccc(N3CCOCC3)nn2)cc1)c1ccc(Cl)c(Cl)c1 returned FLuc modulator 23.9µM*, Rab9 promoter act 0.8% and NPC1 prom act -4.2%.
`COc1ccc(CNC(=O)c2ccc(NC(=O)N3CCSc4ncccc43)cc2)cc1OC` gave FLuc modulator -1.1%.
For NCC[C@H](N)C(=O)O the results were SMN2 splice enh -5.7%[9.22 µM] and Luc counter -6.0%[7.66 µM].
For COc1ccccc1CNC(=O)CCCn1c(=O)c2ccccc2n(Cc2ccc(F)cc2)c1=O the results were FLuc modulator -8.2% and SMN2 splice enh -13.2%.
For COc1ccc(-c2nnc(NC(=O)c3ccco3)s2)cc1 the results were FLuc modulator 1.51µM*, Rab9 promoter act 0.794µM* and NPC1 prom act 3.55µM*.
`COc1cc(C)ccc1OCCCOc1ccccc1Br` gave FLuc modulator 19µM*, Rab9 promoter act 1.41µM*, SMN2 splice enh 3.1%, Luc counter -2.7% and NPC1 prom act inconclusive.

Screening results: PubChem, National Center for Advancing Translational Sciences (NCATS)
